Among the test systems are HCT-15 colon; HT29 colon; SNB-75 CNS; U251 CNS; PC-3 prostate; SK-MEL-5 melanoma; UACC-62 melanoma; SK-MEL-28 melanoma; LOX IMVI melanoma; SNB-19 CNS.
What all share (assay): NCI-60 one-dose screen, 48 h (100 = growth as untreated, 0 = no growth, -100 = all killed)
Conditions in all cases: 10 µM unless noted

This is part of a sample that, as a whole, favours compounds with a hit. Of some 83,000 tested, about 20% had one in any assay.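 Values shown are percent growth following 48 h exposure of cells in 96-well plates to a single concentration of compound; below 10 was considered active.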 Unmarked numbers belong to inactive results. The source made the active and inactive calls.

As to `CN(C)CC(C(=O)Cc1ccccc1)c1ccccc1` (centres undefined), the growth with HCT-15 colon was 37.2%; in the assay with HT29 colon, 30%; in the assay on SNB-75 CNS, 73.4%; with U251 CNS, 110%; with PC-3 prostate, 73.2%; in the assay on SK-MEL-5 melanoma it was 97.2%. In addition, the growth in the assay with UACC-62 melanoma is 112%; with SK-MEL-28 melanoma, 96.5%.

As to `CC(=O)[C@H]1CC[C@H]2[C@@H]3CC[C@H]4C[C@H](N)CC[C@]4(C)[C@H]3CC[C@]12C`, the growth in the assay with HCT-15 colon is 64.5%; with HT29 colon, 13.7%; in the assay on SNB-75 CNS, 49.5%; with U251 CNS it was 69.2%; in the assay with PC-3 prostate, 62.1%; in the assay with SK-MEL-5 melanoma, 62.8%. The growth with UACC-62 melanoma was 80.9%; in the assay with LOX IMVI melanoma, 69.4%; in the assay on SK-MEL-28 melanoma it was 86.2%.

For the compound `NC(=O)c1c(Br)n(C2OC(CO)C(O)C2O)c2ncnc(N)c12` (centres undefined), the growth in the assay with HCT-15 colon was 3.75% (active); in the assay on HT29 colon, 16.3%; in the assay on SNB-75 CNS, 37.5%; in the assay on U251 CNS it was 33.4%; with PC-3 prostate, -10.5% (active); in the assay on SK-MEL-5 melanoma, 50.7%. In addition, the growth was 8.21% (active) with UACC-62 melanoma, 1.47% (active) in the assay with LOX IMVI melanoma and -4.78% (active) in the assay on SK-MEL-28 melanoma.

Turning to `NC(=S)c1cn(C2OC(CO)C(O)C2O)c2ncnc(N)c12` (centres undefined), the growth in the assay on HCT-15 colon was -11.2% (active); with HT29 colon, 2.78% (active); with SNB-75 CNS, -8.8% (active); in the assay on U251 CNS it was -7.25% (active); with PC-3 prostate, 6.45% (active); in the assay on SK-MEL-5 melanoma, -73.7% (active). Further, the growth in the assay on UACC-62 melanoma is -77.1% (active); in the assay on LOX IMVI melanoma, -22.9% (active); in the assay with SK-MEL-28 melanoma it was -40.3% (active).

On to `Cn1cccc1C1CC(=O)N(CCC[Se]C#N)C1=O` (centres undefined), for which the growth is -56.5% (active) in the assay on HCT-15 colon; 7.03% (active) with HT29 colon; -65.2% (active) with SNB-19 CNS; -85.5% (active) with U251 CNS; 6.15% (active) in the assay with PC-3 prostate; -51.9% (active) in the assay with SK-MEL-5 melanoma. For the same compound, the growth was 27% in the assay with UACC-62 melanoma, -66.8% (active) with LOX IMVI melanoma and -6.1% (active) in the assay on SK-MEL-28 melanoma.

As for `COc1ccc(/C=C\c2cc(OC)c(OC)c(OC)c2)cc1NS(=O)(=O)c1ccc(Cl)cc1`, the growth with HCT-15 colon is 54.2%; in the assay on HT29 colon, 75.7%; with SNB-19 CNS, 87.2%; in the assay on U251 CNS it was 77.8%; in the assay on PC-3 prostate it was 42.7%; with SK-MEL-5 melanoma, 51.6%. The results for the growth with UACC-62 melanoma, with LOX IMVI melanoma and in the assay with SK-MEL-28 melanoma were 45.1%, 71.3% and 53%, respectively.

Consider `COc1ccc(/C(C)=C(\c2ccc(OCCN3CCOCC3)cc2)c2ccc(OC(=O)Cc3ccccc3)cc2)cc1`, for which the growth in the assay on HCT-15 colon is 98.5%; with HT29 colon, 92.4%; in the assay with SNB-19 CNS, 111%; with U251 CNS, 102%; in the assay with PC-3 prostate, 94.5%; in the assay on SK-MEL-5 melanoma, 106%. Also, the growth in the assay on UACC-62 melanoma was 106%; in the assay with LOX IMVI melanoma, 103%; in the assay with SK-MEL-28 melanoma, 108%.

As for `COc1ccc(C/C(C)=C(\c2ccc(OCCN3CCOCC3)cc2)c2ccc(OC(=O)Cc3ccccc3)cc2)cc1`, the growth was -23.7% (active) in the assay on HCT-15 colon; -89.7% (active) in the assay on HT29 colon; 13.8% in the assay on SNB-19 CNS; -97.3% (active) in the assay with U251 CNS; -1% (active) in the assay with PC-3 prostate; -91.9% (active) in the assay on SK-MEL-5 melanoma. In addition, the growth with UACC-62 melanoma is -87.7% (active); in the assay with LOX IMVI melanoma, -94.1% (active); in the assay on SK-MEL-28 melanoma, -80.6% (active).

Consider `Cc1ccc(N2COOC3(OOC2)C2CC4CC(C2)CC3C4)cc1`, for which the growth was 96.6% with HCT-15 colon; 97.5% in the assay on HT29 colon; 106% with SNB-19 CNS; 96.1% in the assay on U251 CNS; 93.5% with PC-3 prostate; 90.5% in the assay on SK-MEL-5 melanoma. The growth is 109% in the assay with UACC-62 melanoma, -61.6% (active) with LOX IMVI melanoma and 103% in the assay with SK-MEL-28 melanoma.

Consider `C[C@]12CCc3sc(NCCc4ccccc4)nc3C1=CC[C@@H]1[C@@H]2CC[C@]2(C)C(=O)CC[C@@H]12`, for which the growth was 22.5% in the assay on HCT-15 colon; 34.3% with HT29 colon; 80.2% with SNB-19 CNS; 60.1% in the assay on U251 CNS; 38.8% in the assay with PC-3 prostate; 66% in the assay on SK-MEL-5 melanoma. Further, the growth is 75.6% in the assay on UACC-62 melanoma, 70.2% with LOX IMVI melanoma and 83.3% in the assay on SK-MEL-28 melanoma.

On to `Cc1cccc(N2CCN(C(C)C#N)CC2)c1` (centres undefined), for which the growth in the assay with HCT-15 colon is 106%; with HT29 colon, 105%; with SNB-75 CNS, 106%; in the assay on PC-3 prostate, 102%; in the assay on SK-MEL-5 melanoma, 105%; in the assay with UACC-62 melanoma, 111%. The growth in the assay with LOX IMVI melanoma was 94.7%; with SK-MEL-28 melanoma, 114%.

For the compound `CC[C@]12C=CCN3CC[C@@]4(c5ccc(OC)cc5N(C)[C@H]4[C@@](O)(C(=O)OC)[C@@H]1OC(=O)CCCC[P+](c1ccccc1)(c1ccccc1)c1ccccc1)[C@@H]32`, the growth in the assay with HCT-15 colon was 99.3%; in the assay on HT29 colon it was 2.65% (active); in the assay with SNB-75 CNS it was -12.8% (active); with U251 CNS, 10.9%; in the assay on SK-MEL-5 melanoma, -72.9% (active); with UACC-62 melanoma, -6.54% (active). Moreover, the growth is 18.5% in the assay on LOX IMVI melanoma and 12.5% with SK-MEL-28 melanoma.

On to `CCOC(=O)N1CC1`, for which the growth was 96.3% with HCT-15 colon; 97.5% with HT29 colon; 98.4% in the assay with SNB-19 CNS; 96.3% with U251 CNS; 88.1% in the assay on PC-3 prostate; 101% in the assay on SK-MEL-5 melanoma. Further, the growth in the assay on UACC-62 melanoma is 88.4%; in the assay with LOX IMVI melanoma, 92.7%; in the assay with SK-MEL-28 melanoma, 103%.

Turning to `CN1CCC(c2c[nH]c3ccccc23)C1` (centres undefined), the growth in the assay on HCT-15 colon was 102%; in the assay with HT29 colon it was 100%; in the assay on SNB-19 CNS it was 95.2%; in the assay on U251 CNS, 98.2%; with PC-3 prostate, 112%; with SK-MEL-5 melanoma, 130%. Besides, the growth in the assay on UACC-62 melanoma is 107%; in the assay with LOX IMVI melanoma it was 88.2%; in the assay with SK-MEL-28 melanoma it was 107%.

Turning to `O=C1CN=C(c2ccc(Cl)cc2)c2sccc2N1`, the growth in the assay with HCT-15 colon was 98.6%; in the assay on HT29 colon, 100%; with SNB-19 CNS, 96.6%; in the assay on U251 CNS, 101%; in the assay on PC-3 prostate, 98.6%; in the assay with SK-MEL-5 melanoma, 99.5%. The figures for the growth in the assay on UACC-62 melanoma, in the assay on LOX IMVI melanoma and with SK-MEL-28 melanoma were 91.6%, 95.3% and 105%, respectively.

Turning to `Clc1cccc(NCOOC2(OOCNc3cccc(Cl)c3)CCCCC2)c1`, the growth is 70.2% in the assay on HCT-15 colon; 74.5% in the assay on HT29 colon; 90.2% in the assay on SNB-19 CNS; 61.4% in the assay with U251 CNS; 77.6% with PC-3 prostate; 71.4% with SK-MEL-5 melanoma. Moreover, the figures for the growth with UACC-62 melanoma, in the assay on LOX IMVI melanoma and in the assay with SK-MEL-28 melanoma were 34.3%, -86.1% (active) and 100%, respectively.

Regarding `Fc1cccc(NCOOC2(OOCNc3cccc(F)c3)CCCCC2)c1`, the growth in the assay on HCT-15 colon was 99.2%; in the assay on HT29 colon, 96%; in the assay with SNB-19 CNS it was 96.2%; with U251 CNS, 102%; in the assay on PC-3 prostate, 88.9%; with SK-MEL-5 melanoma it was 95.2%. Besides, the growth with UACC-62 melanoma is 104%; with LOX IMVI melanoma, -68.9% (active); in the assay with SK-MEL-28 melanoma, 109%.

Turning to `COC(=O)N[C@H]1CCc2c(Br)c(OC)c(OC)c(OC)c2-c2ccc(SC)c(=O)cc21`, the growth in the assay on HCT-15 colon is 7.69% (active); in the assay with HT29 colon, 12%; in the assay with SNB-19 CNS, 28.2%; in the assay on U251 CNS, 21.4%; in the assay with PC-3 prostate, 21.7%; in the assay with SK-MEL-5 melanoma, -44.6% (active). The growth in the assay with UACC-62 melanoma is 38.6%; in the assay with LOX IMVI melanoma, 12.1%; in the assay on SK-MEL-28 melanoma it was 66.9%.
